Measured values as given in PubChem BioAssay (NCI).
The panel holds about 83,000 compounds, 20% with a hit somewhere; the sample as a whole holds those more often.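 Interpretation: 100, growth as untreated; towards 0, rising growth inhibition; 0, no net growth; 0 to -100, cell death. Compounds scoring below 10 were considered active.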 Unmarked numbers belong to inactive results. The source made the active and inactive calls.

What was measured:
Assay in all cases: NCI-60 one-dose screen, 48 h (100 = growth as untreated, 0 = no growth, -100 = all killed)
Details in all cases: 10 µM unless noted
[1] = system: SR leukemia
[2] = system: RPMI-8226 leukemia
[3] = system: OVCAR-8 ovarian
[4] = system: OVCAR-5 ovarian
[5] = system: SK-OV-3 ovarian
[6] = system: IGROV1 ovarian
[7] = system: OVCAR-3 ovarian
[8] = system: HS 578T breast
[9] = system: NCI/ADR-RES ovarian
[10] = system: OVCAR-4 ovarian

| Structure (SMILES) | growth [1] | growth [2] | growth [3] | growth [4] | growth [5] | growth [6] | growth [7] | growth [8] | growth [9] | growth [10] |
| --- | --- | --- | --- | --- | --- | --- | --- | --- | --- | --- |
| O=C(N/N=C\c1c(O)ccc2ccccc12)C1CC1 | 18.3% | 40.4% | 33.1% | 90.9% | 44.9% | 24.3% | 1.02% (active) | 74.6% | 9.42% (active) | – |
| c1ccc(-c2nc(Nc3ccc(-c4nc5ccccc5[nH]4)cc3)nc(N3CCOCC3)n2)cc1 | 8.94% (active) | -22.6% (active) | -50.4% (active) | 0.632% (active) | -30.3% (active) | -38.1% (active) | -73.4% (active) | -39.9% (active) | -60.8% (active) | – |
| CC1(C)CC[C@]2(C(=O)Nc3ccccn3)CC[C@]3(C)C(=CC[C@@H]4[C@@]5(C)C/C(=C/c6ccncc6)C(=O)C(C)(C)[C@@H]5CC[C@]43C)[C@@H]2C1 | 8.26% (active) | -0.291% (active) | 41.5% | 75.5% | 71.8% | 50.6% | 12.6% | – | 51.3% | – |
| Clc1ccc2c(NCCNc3nc(-c4ccccc4)cc(-c4ccccc4)n3)ccnc2c1 | -19.4% (active) | -34.4% (active) | -70.6% (active) | – | 83.6% | -83.1% (active) | -85.6% (active) | -17.2% (active) | -41.8% (active) | -66.4% (active) |
| N#Cc1cnc2cc(OC[C@@H](O)CO)c(NC(=O)CC3CSSC3)cc2c1Nc1ccc(OCc2cccc(F)c2)c(Cl)c1 | 1.96% (active) | -29.7% (active) | -48.2% (active) | -72.8% (active) | -86.2% (active) | -56% (active) | -81.3% (active) | – | 85.9% | – |
| O=C(NC1=CC(=O)c2ccccc2C1=O)c1ccccc1 | -0.906% (active) | 4.25% (active) | 22.4% | 42.2% | 32% | -30.1% (active) | – | 25.3% | 16.6% | – |
| CCCCC[C@H]1C/C=C2/C(=O)C(Cl)=C[C@@H]2C/C=C\CCCC(=O)O1 | 2.6% (active) | -23.5% (active) | -19.1% (active) | – | -15.2% (active) | -61% (active) | -89.5% (active) | 29.7% | 12.1% | 16.3% |
| CC/C(=N/NC(N)=O)c1ccccc1 | 110% | 97.8% | 103% | – | 116% | 108% | 109% | 104% | 104% | 120% |
| COc1ccc(NC(=S)N/N=C/c2ccccc2SSCCC(=O)OC[C@H]2O[C@H](O)[C@H](O)[C@@H](O)[C@@H]2O)cc1 | 49.6% | 91.7% | 68.3% | – | 73.5% | 56.8% | 91.3% | 91.6% | 59.7% | 80.4% |
| NCCn1cc(-c2nc(-c3c[nH]c4ncccc34)cs2)c2ccccc21 | 62.6% | 78.1% | 86.7% | – | 82.2% | 50.2% | 90.8% | 84.4% | 98.1% | 68.2% |
| Cn1cc(-c2nc(-c3c[nH]c4ncccc34)cs2)c2ccccc21 | 40% | 64% | 101% | 49.1% | 95.5% | 51% | 77.7% | – | 74.4% | – |
| O=C1CNCCN1 | 102% | 98.9% | 103% | – | 112% | 99.7% | 109% | 100% | 106% | 108% |
| C[C@@H](C(=O)O)c1ccc2c3cc(Cl)ccc3n(Cc3cc(=O)oc4ccc(Cl)cc34)c2c1 | 94.7% | 109% | 105% | 97.3% | 96.9% | 74.2% | 98.7% | 101% | 98.3% | – |
| CN(C)c1cccc2[nH]c(-c3[nH]ncc3Nc3ccnc(N)n3)nc12 | 7.64% (active) | -15.6% (active) | -22.7% (active) | – | 0.381% (active) | -11% (active) | -6.36% (active) | -13.8% (active) | -1.48% (active) | -11.7% (active) |
| Nc1c(C(=O)Nc2cccc(Cl)c2)sc2ncc(Cl)cc12 | 66.3% | 75% | 81.9% | – | 81% | 79.5% | 71.4% | – | – | -4.92% (active) |
